From PubChem BioAssay (NCI)
Compounds without any hit were thinned out: in the full panel of roughly 79,000, 15% have a hit. Calls of active or inactive are those of the source. No stated cut-off is given here; in the data, active means growth inhibition above about 70%; inactive means the rest.

Legend:
[1] = NCI Yeast Anticancer Drug Screen. Data for the rad52 strain (AID 147);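 further: 0% = growth of vehicle-treated control cultures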; details: S. cerevisiae rad52 mutant growth inhibition, active compounds read high
Procedure, shortened: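 Compounds are applied to a genetically defined yeast strain lacking normal DNA damage repair, and inhibition of growth is expressed relative to cultures given vehicle only.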

[2] = NCI Yeast Anticancer Drug Screen. Data for the wt1 strain (AID 149);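 further: 0% = growth of vehicle-treated wt1 cultures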; details: S. cerevisiae wt1 strain (SPY 50644) growth inhibition, active compounds read high
Procedure, shortened: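 Measured: growth of wt1 yeast under compound versus vehicle treatment, reported as inhibition.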

[3] = NCI Yeast Anticancer Drug Screen. Data for the rad50EPP+ strain (AID 151);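 further: 0% = growth of vehicle-treated control cultures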; details: S. cerevisiae rad50 mutant strain, active compounds read high
Procedure, shortened: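 Compounds were applied to the rad50EPP+ yeast strain, which bears a defined DNA repair alteration, and growth inhibition was determined relative to vehicle-treated cultures.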

[4] = NCI Yeast Anticancer Drug Screen. Data for the mgt1 strain (AID 153); details: S. cerevisiae mgt1 mutant growth inhibition, active compounds read high
Procedure, shortened: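 Strain: mgt1 yeast, one of a set carrying defined DNA damage repair or cell cycle control alterations. Compound-treated growth compared with vehicle.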

[5] = NCI Yeast Anticancer Drug Screen. Data for the rad50 strain (AID 155);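 further: 0% = growth of vehicle-only cultures of the same strain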; details: S. cerevisiae rad50 strain growth inhibition, active compounds read high
Procedure, shortened: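 Growth of the mutant yeast was measured after compound exposure and referenced to vehicle-treated cultures.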

[6] = NCI Yeast Anticancer Drug Screen. Data for the mec2-1 strain (AID 157); details: S. cerevisiae mec2-1 strain, active compounds read high
Procedure, shortened: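 Strain: mec2-1 (DNA repair/cell cycle alteration). Compound exposure, then growth measured; inhibition expressed relative to vehicle.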

[7] = NCI Yeast Anticancer Drug Screen. Data for the rad14 strain (AID 159);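 further: 0% = growth of vehicle-treated control cultures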; details: S. cerevisiae rad14 strain growth inhibition, active compounds read high
Procedure, shortened: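 Here, inhibition of yeast growth was measured after compound exposure, using a strain with a genetic defect in DNA damage repair and vehicle-treated cultures as the reference.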

[8] = NCI Yeast Anticancer Drug Screen. Data for the sgs1 mgt1 strain (AID 161);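 further: 0% = growth of cultures given vehicle only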; details: S. cerevisiae sgs1 mgt1 strain, active compounds read high
Procedure, shortened: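 Read-out: growth inhibition vs vehicle controls. Cells: mutant yeast strain deficient in DNA damage repair.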

[9] = NCI Yeast Anticancer Drug Screen. Data for the CLN2oe strain (AID 163);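 further: 0% = growth of vehicle-only control cultures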; details: S. cerevisiae CLN2oe strain, active compounds read high
Procedure, shortened: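 Growth of a genetically modified yeast strain is measured after compound exposure and compared with cultures given vehicle alone.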

[10] = NCI Yeast Anticancer Drug Screen. Data for the cln2 rad14 strain (AID 165);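 further: 0% = growth equal to vehicle treated cultures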; details: S. cerevisiae cln2 rad14 strain, active compounds read high
Procedure, shortened: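 Compounds are applied to the cln2 rad14 yeast strain, and growth is then compared with that of vehicle-treated cultures to give inhibition.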

[11] = NCI Yeast Anticancer Drug Screen. Data for the bub3 strain (AID 167); details: S. cerevisiae bub3 mutant strain, active compounds read high
Procedure, shortened: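 Whole-cell yeast assay. The mutant strain was incubated with compounds, and growth inhibition was determined by comparison with vehicle-treated cells.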

[12] = NCI Yeast Anticancer Drug Screen. Data for the mlh1 strain (AID 171);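 further: 0% = growth of vehicle-treated control cultures of the same strain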; details: S. cerevisiae mlh1 strain growth inhibition, active compounds read high
Procedure, shortened: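 Growth of the mutant yeast strain after compound exposure, expressed as inhibition relative to vehicle-only controls.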

[13] = NCI Yeast Anticancer Drug Screen. Data for the sgs1 strain (AID 173);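 further: 0% = growth of vehicle-only control cultures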; details: S. cerevisiae sgs1 mutant, active compounds read high
Procedure, shortened: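 Growth of a yeast strain bearing a defined genetic alteration is measured after compound treatment. Inhibition is expressed relative to vehicle-only controls.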

[14] = NCI Yeast Anticancer Drug Screen. Data for the mlh1 rad18 strain (AID 175); details: S. cerevisiae mlh1 rad18 strain growth inhibition, active compounds read high
Procedure, shortened: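 Read-out is yeast growth inhibition, calculated against vehicle-only controls. The compound was applied to a strain engineered with DNA damage repair alterations.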

[15] = NCI Yeast Anticancer Drug Screen. Data for the rad18 strain (AID 177); details: S. cerevisiae rad18 mutant growth inhibition, active compounds read high
Procedure, shortened: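 Growth of the mutant yeast strain after compound exposure, normalised to vehicle-only cultures.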

[16] = at 5.0 µM (retest, dose inferred, filed as 0.5)
[17] = at 50.0 µM (retest, dose inferred, filed as 5.0)

Measured: growth inhibition

Cc1ccc(Nc2nc3c(=O)n(C)c(=O)n(C)c3nc2Nc2ccc(C)cc2)cc1
active: [5]; at 50.0 µM 92.5% | [6]; at 50.0 µM 95.3% | [8]; at 50.0 µM 92.8% | [10]; at 50.0 µM 79.3% | [11]; at 50.0 µM 94.5% | [14]; [17] 89% | [14]; at 50.0 µM 95.7%
inactive: [1]; at 1.2 µM -2% | [1]; at 3.7 µM 2% | [1]; at 11.0 µM 2% | [1]; at 33.0 µM 2% | [1]; at 100.0 µM 30% | [2]; at 1.2 µM 0% | [2]; at 3.7 µM -1% | [2]; at 11.0 µM 1% | [2]; at 33.0 µM -3% | [2]; at 100.0 µM 6% | [3]; at 1.2 µM 3% | [3]; at 3.7 µM -2% | [3]; at 11.0 µM -6% | [3]; at 33.0 µM -16% | [3]; at 100.0 µM 41% | [4]; at 1.2 µM -2% | [4]; at 3.7 µM -4% | [4]; at 11.0 µM -4% | [4]; at 33.0 µM 11% | [4]; at 100.0 µM -2% | [5]; at 1.2 µM -2% | [5]; at 3.7 µM 1% | [5]; [16] -13% | [5]; at 11.0 µM 2% | [5]; at 33.0 µM 0% | [5]; [17] 66% | [5]; at 100.0 µM 23% | [6]; at 1.2 µM -2% | [6]; at 3.7 µM 3% | [6]; [16] -9% | [6]; at 11.0 µM -2% | [6]; at 33.0 µM -4% | [6]; [17] 22% | [6]; at 100.0 µM 11% | [7]; at 1.2 µM 0% | [7]; at 3.7 µM -4% | [7]; at 11.0 µM -1% | [7]; at 33.0 µM -5% | [7]; at 100.0 µM 7% | [8]; [16] -2% | [8]; [17] 45% | [9]; at 1.2 µM -2% | [9]; at 3.7 µM 3% | [9]; at 11.0 µM -4% | [9]; at 33.0 µM -5% | [9]; at 100.0 µM -10% | [10]; [16] -14% | [10]; [17] 11% | [11]; at 1.2 µM -3% | [11]; at 3.7 µM -5% | [11]; [16] -9% | [11]; at 11.0 µM 0% | [11]; at 33.0 µM -1% | [11]; [17] 16% | [11]; at 100.0 µM 2% | [12]; at 1.2 µM 0% | [12]; at 3.7 µM -2% | [12]; at 11.0 µM 1% | [12]; at 33.0 µM -3% | [12]; at 100.0 µM 3% | [13]; at 1.2 µM -3% | [13]; at 3.7 µM 2% | [13]; at 11.0 µM 1% | [13]; at 33.0 µM 3% | [13]; at 100.0 µM 20% | [14]; [16] -14% | [15]; at 1.2 µM 2% | [15]; at 3.7 µM 0% | [15]; at 11.0 µM 11% | [15]; at 33.0 µM 4% | [15]; at 100.0 µM 46%
